Measured values taken from the supplement of paper PMC9135407.
Where a name gives a salt, the structure may show the parent alone.

Tested on: primary human hepatic stellate cells (donor 1)
Assay: ACTA2 mRNA fold change vs DMSO (normalised to PSMB2); higher = more ACTA2 expression
Conditions: 48 h
Description: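 Secondary qRT-PCR screen in primary human HSCs (donor 1), 384-well plates, with compounds dispensed in quadruplicate and incubated for 48 h. Cells-to-CT lysates were used for multiplexed TaqMan qPCR of ACTA2 or COL1A1 with PSMB2 as reference. Fold changes versus DMSO come from a linear model (Ct_gene ~ Ct_PSMB2 + plate + chemical). A hit is defined as COL1A1 and ACTA2 FC <0.5 (FDR <0.05) with PSMB2 between 0.2 and 2.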

Compound	ACTA2 mRNA fold change
O=[N+]([O-])/C=C/c1ccc2c(c1)OCO2 (3.7 µM)	0.905
Fc1cc(F)c2c(c1)[C@H]1C=CC[C@H]1C(c1cccnc1)N2 (some centres not stated) [Golgicide A] (33.3333 µM)	0.00835
CN(C(=O)Cc1ccc(Cl)c(Cl)c1)[C@H](CN1CCCC1)c1ccccc1 [ICI-199,441 hydrochloride] (33.3333 µM)	0.0655
CCN(CC)CCO[C@H]1CC[C@@]2(C)C(=CC[C@@H]3[C@@H]2CC[C@]2(C)C(=O)CC[C@@H]32)C1 (33.3333 µM)	0.123
O=C1C2CCN(CC2)C1(CO)CO (90 µM)	0.152
COc1ccc2[nH]cc(C3=CCNCC3)c2c1 (33.3333 µM)	3.02
C[C@H](N)Cn1ccc2cc(F)c(Cl)cc21 [Ro 60-0175 fumarate] (33.3333 µM)	0.532
C[C@@H]1O[C@@H](O[C@H]2C[C@@H](O)[C@]3(CO)[C@H]4[C@H](O)C[C@]5(C)[C@@H](C6=CC(=O)OC6)CC[C@]5(O)[C@@H]4CC[C@]3(O)C2)[C@H](O)[C@H](O)[C@H]1O [Ouabain] (33.3333 µM)	0.0189
CCN1CCN(C(=O)Cc2ccc(Nc3ncc(F)c(Nc4ccc(C(=O)Nc5ccccc5Cl)cc4)n3)cc2)CC1 [Aurora A Inhibitor I] (33.3333 µM)	0.131
O=c1[nH]c2ccccc2n1C1CCN(CCCC(c2ccc(F)cc2)c2ccc(F)cc2)CC1 [Pimozide] (33.3333 µM)	0.0136
CC1=C(CC/C(C)=C/CCC2=CC[C@H](C3=CC(=O)O[C@H]3O)O[C@H]2O)C(C)(C)CCC1 [Manoalide] (40 µM)	0.0669
CCCCCCCCCCCCCC(=O)O[C@@H]1[C@@H](C)[C@@]2(O)[C@@H](C=C(CO)C[C@]3(O)C(=O)C(C)=C[C@@H]23)[C@@H]2C(C)(C)[C@]12OC(C)=O [Phorbol 12-myristate 13-acetate] (27.0333 µM)	0.624
CC(C(=O)OC1CC2CCC(C1)N2C)c1ccc(Br)cc1 (configuration not stated) [PG-9 maleate] (33.3333 µM)	0.404
COc1ccc2c(c[n+](C)c3c4cc5c(cc4ccc23)OCO5)c1OC (6.66667 µM)	0.0494
CC1=NCCc2c1[nH]c1cc(O)ccc21 [Harmalol hydrochloride dihydrate] (24.4333 µM)	0.546
CN1[C@@H]2CC[C@H]1C[C@@H](OC(c1ccc(F)cc1)c1ccc(F)cc1)C2 [3 α-Bis-(4-fluorophenyl) methoxytropane hydrochloride] (33.3333 µM)	0.094
C[C@]12CC[C@H](O)C[C@H]1CC[C@@H]1[C@@H]2CC[C@]2(C)[C@@H](C3=CC(=O)OC3)CC[C@]12O [Digitoxigenin] (33.3333 µM)	0.0171
O=C1/C(=C/c2ccccc2)C[C@@]2(O)[C@H]3Cc4ccc(O)c5c4[C@@]2(CCN3CC2CC2)[C@H]1O5 [BNTX maleate] (33.3333 µM)	0.275
CC[C@H]1CN2CCc3cc(OC)c(OC)cc3[C@@H]2C[C@@H]1C[C@H]1NCCc2cc(OC)c(OC)cc21 [Emetine] (12.0333 µM)	0.0996
CO[C@H]1CC[C@@H](O[C@H]2C[C@H]([C@]3(C)CC[C@]4(C[C@H](O)[C@@H](C)[C@@H]([C@@H](C)/C=C(\C)C(=O)[C@H](C)C[C@H](C)C(=O)O)O4)O3)O[C@]3(O[C@@H]([C@H]4O[C@@](O)(CO)[C@H](C)C[C@@H]4C)C[C@@H]3C)[C@@H]2C)O[C@@H]1C [Nanchangmycin] (11.1 µM)	0.0291
CN[C@@H]1C[C@H]2O[C@@](C)([C@@H]1OC)n1c3ccccc3c3c4c(c5c6ccccc6n2c5c31)C(=O)NC4 [staurosporine] (35.6667 µM)	0.667
CC1=C(O)C(=O)C=C2C1=CC=C1[C@@]2(C)CC[C@@]2(C)[C@@H]3C[C@](C)(C(=O)O)CC[C@]3(C)CC[C@]12C [Celastrol] (3.33333 µM)	0.524
